From PubChem BioAssay
Most compounds without a hit are left out; they make up all but 0.78% or so of the library.
RGS7-Gao reg: RGS7-Galphao binding modulators, primary screen, biochemical, multiplexed bead flow cytometry. Guanine nucleotide-binding protein G(o) subunit alpha (Homo sapiens), P09471. actives lie on both sides. binding response (% of control), % at 10 µM. 220,000 compounds, 0.35% hits. AID 1439, 2008; in the data active means binding response below about 49% or above about 150%; inconclusive means no clear call, values can overlap the other calls; inactive means in between;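 further: fluorescent Galphao held in activated GDP-AlF4 state binding bead-coupled RGS7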
Target sequence (P09471 whole entry, looked up): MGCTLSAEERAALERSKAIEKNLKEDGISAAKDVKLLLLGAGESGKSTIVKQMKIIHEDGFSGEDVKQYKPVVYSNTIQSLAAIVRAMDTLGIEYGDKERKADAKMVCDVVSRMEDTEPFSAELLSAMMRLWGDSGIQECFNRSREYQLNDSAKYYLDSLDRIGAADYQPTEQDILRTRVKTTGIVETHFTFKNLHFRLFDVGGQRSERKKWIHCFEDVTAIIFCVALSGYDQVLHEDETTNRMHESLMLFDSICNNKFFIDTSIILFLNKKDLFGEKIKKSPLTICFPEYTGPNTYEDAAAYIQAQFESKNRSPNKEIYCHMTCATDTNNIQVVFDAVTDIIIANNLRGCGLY
RGS8-Gao reg: RGS8-Galphao binding modulators, primary screen, biochemical, multiplexed bead flow cytometry; Guanine nucleotide-binding protein G(o) subunit alpha (Homo sapiens), P09471; actives lie on both sides; response (percent of control binding), % at 10 µM; 220,000 compounds, 0.34% hits; AID 1423, 2008; in the data active means response below about 60% or above about 140%; inactive means in between;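 further: Galphao activated as the GDP aluminium fluoride complex binding bead-coupled RGS8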
RGS16-Gao HTS: modulators of RGS16 binding to Galphao, primary screen, biochemical, human proteins, multiplexed bead flow cytometry; bead-based flow cytometry RGS16-Galphao binding, fluorescence; actives lie on both sides; Regulator of G-protein signaling 16 (Homo sapiens) + Guanine nucleotide-binding protein …; binding response (% of control), % at 10 µM; 220,000 compounds, 0.38% hits; AID 1441, 2008;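 further: Galphao activated by GDP with aluminum fluoride before binding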
RGS4-Gao reg: modulators of RGS4 binding to Galphao, primary screen, biochemical, multiplexed bead flow cytometry; 220,000 compounds, 0.33% hits; binding response (% of control), % at 10 µM; actives lie on both sides; Guanine nucleotide-binding protein G(o) subunit alpha (Homo sapiens), P09471; AID 1415, 2008; in the data active means binding response below about 49% or above about 150%; inactive means in between;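 further: fluorescent Galphao activated with aluminum fluoride binding bead-coupled RGS4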
RGS4-Gao HTS: modulators of RGS–Galpha-o binding, primary screen, biochemical, multiplexed beads, flow cytometry, RGS4/7/8/16/19. RGS4–Galpha-o binding response, % at 10 µM. shares compounds with RGS16-Gao HTS. AID 1504, 2009. 1,600 compounds, 99% hits. multiplexed bead flow cytometry;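 further: fluorescently labeled Galpha-o bound to GDP with aluminium fluoride binding biotinylated RGS beads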
Avidin counter: disruption of biotin probe capture by avidin, counter-screen for RGS protein interaction modulators, biochemical, flow cytometry, bead-based | shares compounds with RGS16-Gao HTS | inhibition, % at 10 µM | streptavidin beads, fluorescein-biotin binding | 1,700 tested, under 10 active;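 active means inhibition above 50%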;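 further: median green fluorescence of gated singlet beads compared with DMSO control wells; 0% = DMSO wells and 100% = complete loss of bead fluorescence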
RGS8-Gao single: RGS8-Galphao binding modulators, confirmation, biochemical, multiplexed bead flow cytometry, single concentration. 1,700 compounds, 3% hits. AID 1836, 2009. bead-based flow cytometry RGS8-Galphao binding, fluorescence; actives lie on both sides. binding response (% of control), % at 10 µM. shares compounds with RGS16-Gao HTS; in the data active means binding response below about 72% or above about 130%; inactive means in between;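 further: Galphao activated as GDP AlF4 complex before binding bead RGS8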
RGS7-Gao confirm: RGS7-Galphao binding modulators, confirmation, biochemical, multiplexed bead flow cytometry, single concentration; shares compounds with RGS16-Gao HTS; bead-based flow cytometry RGS7-Galphao binding; actives lie on both sides; response (percent of control binding), % at 10 µM; 1,700 compounds, 7.8% hits; in the data active means response below about 75% or above about 130%; inactive means in between;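 further: fluorescent Galphao activated with GDP and aluminum fluoride binding bead-coupled RGS7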
RGS16-Gao conf: modulators of RGS16-Galphao protein binding, confirmation, biochemical, single concentration, multiplexed bead flow cytometry. response (% of control binding), % at 10 µM. bead-based flow cytometry; actives lie on both sides. shares compounds with RGS16-Gao HTS. 1,700 compounds, 4% hits. AID 1838, 2009; in the data active means response below about 74% or above about 130%; inactive means in between;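 further: Galphao activated as the GDP aluminium fluoride complex binding bead-coupled RGS16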
RGS4-Gao single: modulators of RGS4-Galphao protein binding, confirmation, biochemical, single concentration, multiplexed bead flow cytometry | actives lie on both sides | 1,700 compounds, 4% hits | AID 1840, 2009 | shares compounds with RGS16-Gao HTS | binding response (% of control), % at 10 µM; in the data active means binding response below about 74% or above about 130%; inactive means in between
RGS19-Gao single: regulators of RGS19-Galphao binding, confirmation, biochemical, single point, multiplexed bead flow cytometry; shares compounds with RGS16-Gao HTS; bead-based flow cytometry RGS19-Galphao binding; actives lie on both sides; response (percent of control binding), % at 10 µM; 1,700 compounds, 5% hits; in the data active means response below about 50% or above about 160%; inactive means in between;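 further: 100% = no compound control and 0% = blank background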
* hit, by the source's call; ? = inconclusive; · = no result given; [ ] = remark or other dose. Unless noted, how the calls were made is not given here.

SMILES	RGS7-Gao reg	RGS8-Gao reg	RGS16-Gao HTS	RGS4-Gao reg	Avidin counter	RGS8-Gao single	RGS7-Gao confirm	RGS16-Gao conf	RGS4-Gao single	RGS19-Gao single	others
COC(=O)C1=CCCN(C)C1	5.1*	21*	13*	16*	-1	102	100	102	103	97
O=C1NC(c2cccnc2)Nc2sc3c(c21)CCCC3 (stereo unspecified)	94	72	23*	86	-3	101	98	100	99	94	RGS4-Gao HTS=86*
O=c1[nH]c(=O)n(Cc2ccc(F)cc2)c(O)c1C=NCCCn1ccnc1	97	102	99	98	·	·	·	·	·	·
CC(C)NS(=O)(=O)c1ccc(OCC(=O)N2CCN(C)CC2)cc1	130	185*[activator]	381	134	·	·	·	·	·	·	RGS4-Gao HTS=134*
NC(=S)/N=C/c1c(O)[nH]c(=O)[nH]c1=O	86	97	93	92	·	·	·	·	·	·
Cc1c2ccncc2c(C)c2c1[nH]c1ccccc12	128	92	78	154*[activator]	0	94	76	89	84	72
